# Data reported in ChEMBL document CHEMBL3988442, “University of Dundee, Small-Polar-MMV Screening Library” (2021).
# Among all 48,000 compounds or so, about 13,000 (27%) showed an effect of 50% or more. The list shows a part of the results.
# Test system: Wolbachia pipientis
# Experiment: Anti-Wolbachia Cell-Based Screen
# Type: functional
# Set-up: scale not given: in the data most compounds retested in dose-response had high values
# Conditions: 5 µM
row,Compound,Percent Effect [%]
1,CCOCC1COCCC12CCN(C(=O)CC1=CCCCC1)CC2 (configuration not stated),-10.97
2,CC/N=c1\nc(NCC)nc2n1C(O)(Nc1cc(C)ccc1C)CS2 (configuration not stated),165.1
3,CSCc1nc(CCNC(=O)c2cnn(C(C)C)c2)cs1,-0.3441
4,CCn1nccc1CNC(=O)C1CC1,8.516
5,CCC1CCCCN1C(=O)Cn1nc(-c2ccc(C)o2)cc(N)c1=O (configuration not stated),125.9
6,Cl.Cl.O[C@@H]1C[C@@](CNCc2ccc(Cl)cc2)(COc2cccnc2)C[C@@H]1O,-11.4
7,Cc1cc(C)n(-c2cc(N3CCN(C(=O)C(C)(C)C)CC3)nc(C)n2)n1,-2.343
8,CCC(C)CNCC1(S(C)(=O)=O)CCOCC1 (configuration not stated),-24.39
9,CCN(C)C(=O)[C@H]1C[C@@](CC(C)C)(C(=O)OC)N(C)[C@H]1c1cccnc1,5.067
10,O=C(CCc1ccccc1)N1CCC(N2CCNC2=O)CC1,0.2283
11,CC1CCN(CCNC(=O)C2CCN(S(N)(=O)=O)CC2)CC1,-8.736
12,COCCN1CC2(CCCN(C(=O)CCCc3cccs3)C2)CCC1=O (configuration not stated),-3.205
13,Cn1nc(C(=O)N2CCOCC2)c2c1CN(CC1CC1)C2.O=C(O)C(F)(F)F.O=C(O)C(F)(F)F,102.2
14,CO[C@@H](C(=O)NC1CCOCC1)c1ccccc1,-10.4
15,O=C(O)C(F)(F)F.O=C(O)C(F)(F)F.O=c1ccc2c(n1CCN1CCCC1)CCN(Cc1ccoc1)CC2,-0.3339
16,COCCCn1nnc(C2(NC(=O)c3ccccc3)CCCC2)n1,-42.57
17,CNC(=O)c1cccc(CN2CCC(N(C)Cc3nnc(C)o3)C2)c1 (configuration not stated),0.9226
18,Cc1nc2scc(C)n2c1CNc1ccc(C(=O)O)cc1,1.868
19,Cc1c(CN2CCCCC2)c(O)n(CCCO)c(=O)c1C#N,106.4
20,CCC(=O)c1ccc(OCC(=O)NCC2CCCO2)cc1 (configuration not stated),8.672
21,Cc1cnn(CC2CN(CCS(C)(=O)=O)CCO2)c1 (configuration not stated),-18.36
22,CC(C)c1ccc(OCCC(=O)N(C)CC(N)=O)cc1,4.31
23,Cc1nn(-c2ccccc2)c(C)c1-c1ccnc(N2CCCOCC2)n1,7.099
24,Cc1ccc(CNC(=O)N2CCN(Cc3ccsc3)CC2)n1C,2.843
25,C1CCc2nnc(CNc3nc(C4CC4)nc4c3CCNCC4)n2CC1,99.26
26,COc1ccc(S(=O)(=O)Nc2cnc(N(C)C)nc2)cc1,87.85

row,Compound,Percent Effect [%]
1,COCC1CCN(C(=O)c2cccc(S(=O)(=O)NCC3(C)COC3)c2)C1 (configuration not stated),-10.59
2,O=C(NCc1ccccn1)NCc1ccc(Cl)s1,100.6
3,Cc1nc(C)n(CC2CN(CCc3ccccc3Cl)CCO2)n1 (configuration not stated),-35.87
4,CNC(=O)[C@H]1CCS(=O)(=O)[C@@H]2CN(Cc3ccc(OC)cc3)C[C@H]12,0.06663
5,COc1cc(F)cc(CNC(=O)Nc2ccn(CC(F)F)n2)c1,-8.907
6,CCOC(=O)CC1CCCCN1C(=O)c1cc(C)oc1C (configuration not stated),1.644
7,OCCN1CCC(CNCCOCC(F)(F)F)CC1,0.8425
8,O=C(c1cccnc1)N1C[C@@H]2CC[C@H](C1)N(Cc1ccc(F)cc1Cl)C2,-16.95
9,COCc1noc(-c2nn(-c3ccccc3F)c3c2CCC3)n1,-4.596
10,Cc1ccc2c(c1)OC(C)CN2C(=O)c1c[nH]c(C)cc1=O (configuration not stated),100.7
11,N#Cc1cccc(OCCN2CCCC(c3noc(C4CC4)n3)C2)c1 (configuration not stated),-47.81
12,Cc1cn(CCn2ccnc2-c2sccc2C)nn1,-12.56
13,COCCNC(=O)CN1CCN(c2nc(C)cs2)C(C)C1 (configuration not stated),5.094
14,CCN1CC(C(=O)N2CC(Oc3ccccc3Cl)C2)CC1=O (configuration not stated),-26.5
15,COc1ccccc1-c1c[nH]c(C2CCCN2)n1.Cl.Cl (configuration not stated),-20.8
16,CNc1cnc(CC2COCCN(CCOc3ccccc3)C2)cn1 (configuration not stated),158.8
17,O=C1CC2(CCN(c3nncs3)C2)CN1c1ccc2c(c1)OCCO2 (configuration not stated),105.6
18,c1ccc(O[C@H]2COCCN(CC3CC3)C2)cc1,-13.37
19,Cc1cnc(CN2CCN(C(C)c3nc(C(C)C)no3)CC2)cn1 (configuration not stated),10.96
20,COC(=O)C(NC(=O)c1cc(F)cc(F)c1)c1cccnc1 (configuration not stated),7.008
21,CCNC(=O)[C@@H]1C[C@H](N)CN1C(=O)CCc1ccc(C)c(C)c1,-20.38
22,COCCN(C)C[C@@H]1CN(C(=O)c2ccc(C)c(Cl)c2)C[C@@H]1CO,113.4
23,CN(C)C(=O)COCc1nn(C)c2c1CCN(Cc1ccco1)C2.O=C(O)C(F)(F)F,-2.792
24,CCn1nc(CC(C)C)cc1C(=O)N1CCCC(C#N)C1 (configuration not stated),-3.007
25,Cc1nc(CN(C)C2CCN(CC(=O)NC3CCOCC3)C2)no1 (configuration not stated),-6.239
26,CS(=O)(=O)NC[C@@H]1OC[C@H]2CN(Cc3ccccc3)CC[C@H]21.O=C(O)C(F)(F)F,107.1

row,Compound,Percent Effect [%]
1,COCCN1CCN(Cc2c(C)noc2C)Cc2ccc(C)nc21.O=C(O)C(F)(F)F.O=C(O)C(F)(F)F,-3.796
2,Cc1cc(C)n(CC2CCCN2C(=O)c2ccc3c(c2)OCO3)n1 (configuration not stated),14.69
3,OCC(O)CSCc1nnc(-c2ccc(Cl)cc2)o1 (configuration not stated),-3.672
4,COc1ccc(NC(C)c2ccc(C#N)cc2)cc1N1CCCC1=O (configuration not stated),11.24
5,Cc1ccc(F)c(NCC(C)(C)S(C)(=O)=O)c1,-3.079
6,CSc1ccc(C(=O)N2C[C@H]3CC[C@@H]2CN(Cc2cccnc2)C3)cc1,37.83
7,O=C(NCCC1CN(Cc2c[nH]cn2)CCO1)c1ccccc1O (configuration not stated),-1.985
8,CC(NC(=O)c1csnn1)c1ccc(OCC2CC2)c(F)c1 (configuration not stated),3.063
9,Cc1cccc(CNC2(CCO)CCOCC2)c1C,-7.231
10,CCn1cc(CN(C)S(=O)(=O)c2ccc(Cl)cc2)cn1,-0.8604
11,NC(=O)CN1CCC(C(=O)NCc2ccc3nonc3c2)CC1,-14.82
12,O=C(O)c1cnc(OCC2CC2)c(Cl)c1,-32.81
13,Cc1cnc(N2C[C@@H]3CN(C4CCOC4)CCC[C@]3(C(=O)O)C2)nc1.O=C(O)C(F)(F)F (some centres not stated),115.6
14,COc1ccccc1C(C)N1CCN(S(=O)(=O)N(C)C)CC1 (configuration not stated),-4.471
15,CC(=O)N1CCOC2(CCCN(Cc3ccc(N(C)C)cc3)C2)C1 (configuration not stated),-2.682
16,CC(NC(=O)NCCc1ccc(Cl)s1)c1ccccn1 (configuration not stated),158
17,Cc1cnn(CC2CCCN2Cc2nccn2CC(F)(F)F)c1 (configuration not stated),129.3
18,CCNC(=O)c1nnn(Cc2ccccc2)c1OC,0.7251
19,O=C(NCc1ccc(C(=O)N2CCCC2)cc1)c1cn2c(n1)CNCC2,-4.939
20,O=C(NCCNc1cnccn1)N1CCCCCC1,67.88
21,CC(C(=O)N1CCN(C(=O)c2ccc(F)cc2F)CC1)n1ccnc1 (configuration not stated),-6.751
22,CCCn1cc(C(=O)N2CCCC2(C)c2nc(C)cc(N)n2)cn1 (configuration not stated),145.7
23,Cc1nnc(CNC(C)c2cc(C)c(F)c(C)c2)s1 (configuration not stated),61.57
24,Cc1nn(C)c(C)c1-c1cnc(CC2CCNC2)cn1 (configuration not stated),90.84
25,Cc1nc(CN(C)Cc2nc(-c3ccccc3)no2)co1,-6.169
26,Cc1c(NC(C)C(C)C)cccc1C(=O)NCc1ccnn1C (configuration not stated),9.043

row,Compound,Percent Effect [%]
1,Cc1ccc(N(CCC#N)C(=O)CCc2cccnc2)cc1C,98.05
2,COc1ccnc(N(C)Cc2ccccc2OC(F)(F)F)n1,-0.2691
3,O=C(N1CCCC(n2cncn2)C1)C1(c2ccc(Cl)cc2)CCC1 (configuration not stated),129.1
4,CCN(Cc1ccc(Cl)s1)S(=O)(=O)CC,-12.66
5,COCCN1CCC(NC(=O)C(C)C)CC1,-12.29
6,Cc1noc(C(C)C)c1C(=O)NS(=O)(=O)c1cccnc1,-12.13
7,O=C(CCn1cccn1)N1C[C@@H]2CC[C@H](C1)N(Cc1ccccn1)C2=O,2.815
8,Cc1nc2n(n1)CC(Nc1ncnc3c1CCC3)CC2 (configuration not stated),2.355
9,O=C(c1ccc(Cl)c(Cl)c1)N1CCCC(n2cncn2)C1 (configuration not stated),3.266
10,Cc1cc(C)c(C(=O)NC(c2nnc3n2CCNCC3)C(C)C)c(C)c1 (configuration not stated),-5.156
11,Cc1cc(NC(=O)CN(c2ccccc2)C(C)C)on1,-6.846
12,CC1(C)CN=C(N2CCN(CCCN3CCOCC3)CC2)S1,99.8
13,CNc1cc2c(nn1)CCN(C(=O)c1cccc3c1OCCO3)C2,94.51
14,CS(=O)(=O)NC1CCN(C(=O)c2[nH]c3ccc(Cl)cc3c2Cl)CC1,24.08
15,Cc1cc(C)c2[nH]c(=O)c(CN3CCCC(O)(CO)C3)cc2c1 (configuration not stated),-6.012
16,O=C(c1ccco1)N1CCO[C@@H]2CN(c3ncc(F)cn3)CC[C@@H]2C1,-7.545
17,CN(C)CCOCc1nnc2n1CCN(Cc1ccoc1)CC2.O=C(O)C(F)(F)F.O=C(O)C(F)(F)F,88.27
18,Cc1ncsc1-c1nnc(C2CCN(Cc3ccccc3F)CC2)o1,106.9
19,Cc1nc(CN2CCCC(N(C)Cc3nnc(C4CC4)o3)C2)no1 (configuration not stated),6.77
20,CC(C#N)CSc1ccccc1NCC(=O)Nc1ccc(F)cc1 (configuration not stated),-2.506
21,O=C(O)C(F)(F)F.O=S(=O)(c1cccs1)N1CC[C@H]2[C@H]1CCN2CC1CC1,-12.79
22,O=C(c1csc(-c2ncccn2)n1)N1CCCC1Cn1cccn1 (configuration not stated),100.9
23,CCCN1CCN(C(=O)c2ccc3nc(C)oc3c2)[C@H]2CS(=O)(=O)C[C@H]21,-5.857
24,Cc1nn(C)c(C)c1CN1CCCC(c2ccc(C(=O)O)cc2)C1 (configuration not stated),16.04
